Assay results published in PubChem BioAssay (NCATS).
Records with an inconclusive call do not appear. The source made the active and inactive calls. Unless noted, calls come from the whole dose curve.

Assays:
[1] = qHTS for Inhibitors of the Functional Ribonucleoprotein Complex (vRNP) of Lassa (LASV) Arenavirus: LASV Primary Screen - GLuc reporter signal (AID 1347082; calls by dose curve; tested in HEK293 reporter line; note: nearly all actives have a fitted effect of over 60% in size)
[2] = qHTS for Inhibitors of the Functional Ribonucleoprotein Complex (vRNP) of Lassa (LASV) Arenavirus: Viability assay - alamar blue signal for LASV Primary Screen (AID 1347083; calls by dose curve; tested in HEK293 reporter line; note: nearly all actives have a fitted effect of over 80% in size)
[3] = qHTS for Inhibitors of the Functional Ribonucleoprotein Complex (vRNP) of Lymphocytic Choriomeningitis Arenaviruses (LCMV): Viability assay - alamar blue signal for LCMV Primary Screen (AID 1347085; calls by dose curve; tested in HEK293 reporter line; note: nearly all actives have a fitted effect of over 80% in size)
[4] = molecular target: Nucleoprotein (Lymphocytic choriomeningitis virus (strain Armstrong)) (UniProt P09992); assay: qHTS for Inhibitors of the Functional Ribonucleoprotein Complex (vRNP) of Lymphocytic Choriomeningitis Arenaviruses (LCMV): LCMV Primary Screen - GLuc reporter signal (AID 1347086); note: nearly all actives have a fitted effect of over 70% in size

Measured: Potency
Note: series mostly up to about 57 µM.

Nucleoprotein (Lymphocytic choriomeningitis virus (strain Armstrong)), sequence (P09992 whole entry, looked up): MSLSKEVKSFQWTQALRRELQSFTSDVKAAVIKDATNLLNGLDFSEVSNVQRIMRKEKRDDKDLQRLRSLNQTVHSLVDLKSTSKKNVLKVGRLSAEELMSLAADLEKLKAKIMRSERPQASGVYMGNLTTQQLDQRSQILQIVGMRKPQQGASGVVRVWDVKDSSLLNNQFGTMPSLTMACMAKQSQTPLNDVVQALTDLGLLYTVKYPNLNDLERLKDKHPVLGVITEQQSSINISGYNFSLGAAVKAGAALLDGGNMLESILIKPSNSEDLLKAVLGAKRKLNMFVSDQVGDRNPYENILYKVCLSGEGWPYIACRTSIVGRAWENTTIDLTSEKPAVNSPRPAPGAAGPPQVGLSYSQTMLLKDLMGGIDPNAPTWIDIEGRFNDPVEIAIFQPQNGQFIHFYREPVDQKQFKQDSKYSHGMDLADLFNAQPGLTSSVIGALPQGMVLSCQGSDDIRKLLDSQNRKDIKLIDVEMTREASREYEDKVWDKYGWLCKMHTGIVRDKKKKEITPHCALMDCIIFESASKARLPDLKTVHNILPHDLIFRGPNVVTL

O=C(Nc1ccc(S(=O)(=O)N2CCOCC2)cc1)c1cc(Cl)ccc1NS(=O)(=O)c1ccc(Cl)s1
inactive: all assays above

COc1cc([C@H]2Oc3cc([C@H]4Oc5cc(O)cc(O)c5C(=O)[C@@H]4O)ccc3O[C@@H]2CO)ccc1O
inactive: all assays above

Clc1ccc2c(c1)CCc1cccnc1C2=C1CCNCC1
inactive: all assays above

CC(Cc1cccc(C(F)(F)F)c1)NCCOC(=O)c1ccccc1 (stereo not drawn)
inactive: all assays above

Cc1c(C)n(Cc2ccccc2)c2ccc(C(=O)OCCN(C)C)cc12
inactive: all assays above

CCN(CC)CCOc1ccccc1C(=O)CCc1ccccc1
inactive: all assays above

O=C(O)COC(=O)Cc1ccccc1Nc1c(Cl)cccc1Cl
inactive: all assays above

CC(=O)Oc1ccc(C(=C2CCCCC2)c2ccc(OC(C)=O)cc2)cc1
inactive: all assays above

CCCNC(C)(C)COC(=O)c1ccccc1
inactive: all assays above

COc1cc2[nH]c(=O)[nH]c(=O)c2cc1OC
inactive: all assays above

CN(C)CCn1nnnc1SCC1=C(C(=O)O)N2C(=O)[C@@H](NC(=O)Cc3csc(N)n3)[C@H]2SC1
inactive: all assays above

C[C@]12CCC(=O)C=C1CC[C@@H]1[C@@H]2C(=O)C[C@@]2(C)[C@H]1CC[C@]2(O)C(=O)CO
inactive: all assays above
